# Screening results: PubChem BioAssay, National Center for Advancing Translational Sciences (NCATS)
# Shown are actives, neighbours in structure and some others; about 1.4% of the full set was active somewhere.
# HTT aggregate – qHTS Multiplex Assay to Identify Dual Action Probes in a Cell Model of Huntington: Aggregate Formation (GFP); PC12 HttQ103-GFP aggregates, Acumen cytometry, 40 h; Potency, µM (top dose mostly 46.1 µM), for inactives: top-dose activity change, negative = inhibition, most hits filed as inhibitors; 1.1% of 220,000 active; AID 1688, 2009; further: on the % scale 0 is the no-effect control and ±100 the full control effect; nearly all actives have a fitted effect of over 60% in size
#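 Using laser scanning cytometry, GFP-positive aggregates were counted after lysis of PC12 cells induced with 100 nM tebufenozide to express HTT exon 1 Q103–GFP. Compounds were tested in titration.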
# ERK EGF block – qHTS Assay for Inhibitors of the ERK Signaling Pathway using a Homogeneous Screening Assay; Stimulation with EGF. HEK293-V1b, EGF-stimulated phospho-ERK AlphaScreen. 0.41% of 130,000 active. AID 1454, 2008. Potency, µM (titrated, usually from 11.5 µM), for the others: top-dose activity change, negative = inhibition, hits mostly inhibitors;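 further: plate controls were stimulated vehicle wells for no effect and unstimulated vehicle basal for full effect; nearly all actives have a fitted effect of over 55% in size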
#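 Phospho-ERK1/2 measured by AlphaScreen (SureFire) after 5 min 25 nM EGF stimulation of V1b-expressing HEK293 cells preincubated 30 min at 37C with titrated compounds; data scaled to DMSO and EGF controls, Hill-fitted AC50.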
# HTT ATP protect – qHTS Multiplex Assay to Identify Dual Action Probes in a Cell Model of Huntington: Cytoprotection (ATP); 0.14% of 230,000 active; PC12 HTT-Q103 induced, cytoprotection, ATP luminescence, 40 h; Potency, µM (doses to about 56.4 µM), for the others: cytoprotection (ATP increase), actives largely listed as activators; further: % of control where 0% means no effect; nearly all actives have a fitted effect of over 45% in size
#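 Stable PC12 Q103-GFP cells in serum-supplemented, phenol red-free DMEM; induction by tebufenozide at 100 nM final; compound dose series; cell viability quantified luminescently from ATP.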
# * marks the source's active call; other numbers are inactive results; ? = inconclusive; nt = not tested or not shown; ! = not confirmed by another sample; [ ] = another dose, or the depositor's remark. The call rests on the fitted dose curve; in most records, active means well fitted curve in the direction sought with a large enough effect; inconclusive means small, poorly fitted or top-dose-only effect, or another doubt; inactive means no such curve, though single readings can be large; an effect the other way counts as inactive or inconclusive. Potency means the concentration at half of the fitted maximal effect.
SMILES,HTT aggregate,ERK EGF block,HTT ATP protect
C=CCNC(=O)c1ccccc1NC(=O)C1COc2ccccc2O1 (configuration not stated),3.55µM*,0.7%,-65.3%[10 µM]
COc1ccccc1-c1nc(N(C)C)c2ccccc2n1,nt,nt,-110.0%
S=C(S)NCCN1CCNCC1,nt,nt,-17.1%[10 µM]
O=c1c2cn[nH]c2nc(SCc2cc(=O)n3cc(Br)ccc3n2)n1-c1ccc(Br)cc1,9.4%,3.7%[57.5 µM],4.9%
Cc1ccc(-c2nc3sc(C(N)=O)c(N)c3c3c2CCCC3)cc1,14.3%,0.6%,-66.7%[10 µM]
CC1Cc2ccccc2N1c1ncnc2nc[nH]c12 (configuration not stated),11.2µM*,-3.1%,6.8%
Cc1cc(O)c2ccccc2c1O,?,nt,-366.1%
O=C(NNc1c2ccccc2nc2ccccc12)c1ccccc1O,-16.2%,?,8.9%[10 µM]
COC(=O)[C@H](COC(C)(C)C)NC(=O)O[C@H]1C(=O)c2ccc(OC)cc2O[C@@H]1c1ccc2c(c1)OCO2,nt,5.9%,-20.9%
c1ccc(C[C@@H](Nc2cccnc2)c2ccccc2)cc1,nt,nt,10.5%[10 µM]
Cc1nc(Nc2ccc(Cl)c(Cl)c2)sc1C(=O)Nc1ccccc1,25.1µM*,9.3%,1.1%[10 µM]
Cc1ccc(CN2CCSc3ccc(C(=O)N4CCN(c5ncccn5)CC4)cc32)cc1,15.8µM*,nt,-61.2%
CC(C)(C)OC(=O)[C@H]([C@@H]1N[C@@H](C(=O)O)C(C)(C)S1)N1C(=O)c2ccccc2C1=O,nt,nt,1.5%[10 µM]
CC1Cc2ccccc2N1c1ncnc(N)c1[N+](=O)[O-] (configuration not stated),0.891µM*,-11.9%,?
CN1C(=O)N(C)C2=NNC=NC2(O)C1=O (configuration not stated),nt,-6.3%,-21.3%
C[C@@]12C[C@H](O)[C@@H]3[C@H](CCC4=CC(=O)CC[C@]43C)[C@H]1CC[C@@H]2c1csc(-c2ccccc2)n1,nt,nt,6.6%[10 µM]
OCCN1CCN(c2ncnc3ccc(Br)cc23)CC1,4.47µM*,nt,12.6%
COC(=O)CCCC1=CC2=C(c3ccccc3)C(=O)C(C)(OC(=O)C3CCCC3)C(=O)C2=CO1 (configuration not stated),nt,-13.9%,-26.3%
CC(C)C(NC(=O)c1ccc(Cl)cc1)C(=O)NC1=NCCS1 (configuration not stated),-9.1%,nt,-1.3%[10 µM]
Cc1ccc(NS(=O)(=O)c2ccc(C(=O)N3CCN(c4ncccn4)CC3)cc2)cc1,2.51µM*,0.3%,-91.8%
Cc1cc(C)cc(NS(=O)(=O)c2ccc3c(c2)c(=O)n(C)c(=O)n3C)c1,8.91µM*,nt,4.4%
CCC(SCC(=O)OC)C(=O)Nc1nnc(C(C)C)s1 (configuration not stated),19.5%,nt,14.8%
CCn1c2ccccc2c2cnc(N=CN(C)C)c(C#N)c21,8.91µM*,nt,-72.7%
COCCNC(=O)COc1ccc(OCCNC[C@@H](O)COc2ccccc2)cc1,nt,8.1%,33.8%
O=c1cc(CSc2nnc(NC3CCCCC3)s2)nc2sccn12,-5.9%,-2.4%,-31.2%
SMILES,HTT aggregate,ERK EGF block,HTT ATP protect
CC(=O)c1cccc(OCC(=O)c2cc(C)n(-c3cc(C)on3)c2C)c1,12.6µM*,nt,-49.1%
COc1ccc(-n2c(SCc3ccc([N+](=O)[O-])cc3)nnc2-c2ccccc2)cc1,5.3%,?,-5.4%[10 µM]
COc1ccc(NC(=O)C2CCCN(c3c4c(nc5ncnn35)CCC4)C2)cc1OC (configuration not stated),15.3%,nt,-12.4%
CC1CCCCN1c1ncnc(N)c1[N+](=O)[O-] (configuration not stated),10µM*,-0.1%,10.8%
Cc1cc(Nc2ccccc2)n(-c2ccccc2)n1,2.7%,nt,-5.2%
CC1(C)CC1C(=O)N/C(=C/CCCCSCC(N)C(=O)O)C(=O)O (configuration not stated),-4.5%,nt,2.1%
Nc1ncnc2c1c(-c1ccc(Oc3ccccc3)cc1)cn2C1CCCC1,nt,?,3.2%[1.9 µM]
COc1cc(O)c(C(=O)c2ccccc2)cc1O,nt,16.5%,nt
CC(=O)Oc1c(C)cc(O)c2ccccc12,14.1µM*,nt,-106.5%
COc1ccc(Nc2ccccc2N)cc1,12.6µM*,-3.5%,-40.1%
Cc1ccccc1-c1ccc2ncnc(N3CCN(C)CC3)c2c1,nt,nt,-85.5%
Cc1sc2ncnc(NCCc3ccc(S(N)(=O)=O)cc3)c2c1C,0.708µM*,nt,-10.8%
O=C(c1ccc(S(=O)(=O)Nc2ccc(F)cc2)cc1)N1CCN(c2ccccn2)CC1,14.1µM*,5.0%,-39.1%
CC(C)(C)n1nnnc1C(c1ccc(F)cc1)N(Cc1ccc(F)cc1)Cc1ccco1 (configuration not stated),?,nt,3.2%[10 µM]
Cc1ccc2[nH]c3nc(CCCn4ccnc4-c4ccccc4)nnc3c2c1,nt,nt,1µM*
Cc1[nH]c2ccccc2c1N=Nc1ccc(F)cc1,-12.2%,2.1%,2.4%
CCOC(=O)C(NC(C)=O)(NS(=O)(=O)c1ccccc1)C(F)(F)F (configuration not stated),3.16µM*,nt,-16.7%
NC(=O)CS(=O)C[C@H](N)C(=O)O (some centres not stated),nt,nt,-0.3%[10 µM]
CC(C)[C@H](CO)Nc1nc(Nc2cccc(Cl)c2)c2ncn(C(C)C)c2n1,nt,-17.2%,?
CCN(CC)CCn1c2ccccc2c2cnc(N=CN(C)C)c(C#N)c21,2.1%,nt,-87.1%
NCC(=O)Nc1ccccc1,nt,nt,-7.6%[10 µM]
O=C(N/N=C/c1ccc([N+](=O)[O-])cc1)c1cccs1,9.6%[9.22 µM],-6.5%[57.5 µM],16.8%[10 µM]
O=C1C[C@H](c2ccccc2)[C@@H](c2ccc(Br)cc2)O1,nt,nt,-8.0%[10 µM]
O=C(Nc1nnc(-c2ccc3c(c2)CCCC3)o1)c1ccccc1Cl,11.2µM*,nt,-31.4%
Cc1cccc(C2=N[C@@H](CC(C)C)CO2)c1,nt,nt,-30.9%[96.6 µM]
SMILES,HTT aggregate,ERK EGF block,HTT ATP protect
CCc1cc(C(=O)c2ccccc2OC)c(N)s1,-3.4%,nt,5.0%
CC(=O)N[C@@H](CC(=O)O)C(=O)N[C@@H](CCC(=O)O)C(=O)O,10.0%,-2.2%,-22.9%
COC/C=C/C1=CC2=CC(=O)C(C)(OC(=O)c3ccc(Cl)nc3)C(=O)C2=CO1 (configuration not stated),nt,-12.4%,4.9%
O=[N+]([O-])c1c(Nc2ccccn2)cc(Cl)c2nonc12,12.7%[9.22 µM],14.1µM*,-15.2%[10 µM]
COc1ccc(O)c(/C=N/n2c(-c3ccco3)csc2=Nc2cccnc2)c1,-11.7%,7.3%,33.9%[10 µM]
C[N+](C)(C)CCN[N@@+]1(C)CCCc2ccccc21,nt,nt,-10.9%[10 µM]
COc1ccc(-c2cc(C(=O)Nc3sc4c(c3C#N)CCCC4)c3ccccc3n2)cc1,-11.8%,0.7%,-3.2%[10 µM]
CC12C=C(/C=C/c3ccc(F)cc3)C(C)(C1)C(c1ccc(F)cc1)CC2=O (configuration not stated),nt,nt,6.7%[10 µM]
COc1ccc(NC(=O)Nc2ccc(Cc3ccncc3)cc2)cc1OC,3.2%,nt,7.6%
O=C(c1ccco1)N1CCC2(CCCN(c3ccncc3)C2)CC1,nt,-3.8%,-23.0%
COCCNc1ncnc2ccc(-c3c(C)noc3C)cc12,nt,nt,-97.6%
O=C(Nc1nnc(-c2ccc(F)cc2)o1)c1cc(Cl)sc1Cl,11.2µM*,-3.2%,7.0%[10 µM]
